Results on 26 compounds are retold here after PubChem BioAssay AID624296 (National Center for Advancing Translational Sciences (NCATS), 2012).

Among all 350,000 compounds or so, about 9,900 (2.8%) were called active. Entries that show only a call come without a potency. Inconclusive results (about 15%) are left out. This is one part of a sample in which actives are shown more often than they occur. Calls follow the shape of the dose curve; as a rule, active = well fitted activation curve with a large enough effect; inconclusive = small, poorly fitted or top-dose-only effect; inactive = no such curve, though single readings can be large or run the other way.
Potency is read from the fitted curve at half-maximal effect.

The nature of the assay: A quantitative high throughput screen for small molecules that induce DNA re-replication in MCF 10a normal breast cells. Also: nearly all actives have a fitted effect of over 50% in size. Conditions: MCF 10A DNA re-replication, Hoechst nuclear intensity, 48 h; series mostly up to 46.1 µM.
As to `O=C1c2cccc3cc(Br)cc(c23)C(=O)N1Nc1ccccc1`, the Potency entry is “inactive”. On to `Cc1nc2ccccc2c(=O)n1Cc1ccc([N+](=O)[O-])cc1`, for which the Potency result is “inactive”.

For the compound `CCOC(=O)CSc1nnc(NC(=O)c2cccc(S(=O)(=O)N3CCCC3)c2)s1`, the Potency entry was “inactive”. With `Nc1nc(-c2sc3nc4c(cc3c2N)CCCC4)nc(N2CCOCC2)n1`, the Potency is 6.51 µM (active). For `CCC(=O)c1cc(F)ccc1OCC(=O)Nc1ccc2c(c1)OCCO2`, the Potency result was “inactive”. With `C/C(=N\NC(=O)c1cccnc1)c1ccc(-c2ccccc2)cc1` the entry was “inactive”; with `C=CCn1c(=O)n(C)c2c(=O)n(C)c(=O)n(C)c21`, “inactive”; with `O=C(N[C@H]1C/C=C\C(c2ccc(F)cc2)N(Cc2ccccc2)C(=O)C1)OCC1c2ccccc2-c2ccccc21` (stereo partly specified), “inactive”.

Regarding `COC(C[C@H](O)CC(=O)[C@@H](C)OCc1ccccc1)OC`, the Potency result was “inactive”. With `CCC(Cc1ccccc1)NC(=O)C1CCCCC1` (stereo unspecified) the figure was 0.651 µM (active). For `OCC(CO)(CO)NCc1ccc(-c2ccccc2)cc1`, the Potency entry was “inactive”. Under `CC1CN(C(=O)c2ccc([N+](=O)[O-])s2)CC(C)O1` (stereo unspecified) stands “inactive”; under `CC(=O)OCC1(O)CC23CCC4c5ccoc5CCC4(C)C2CCC1C3` (stereo unspecified), “inactive”. In the case of `Cn1c(Cc2cccc3ccccc23)nnc1SCC(=O)N1CCN(c2cccc(Cl)c2)CC1`, the Potency was 13 µM (active). With `CC(=O)NC(CC(=O)Nc1ccc(S(=O)(=O)N2CCOCC2)cc1)c1ccccc1` (stereo unspecified) the entry was “inactive”. Under `Cc1cc([N+](=O)[O-])c(=O)[nH]c1C` stands “inactive”. `O=C(N=C1SC2CS(=O)(=O)CC2N1c1ccccc1)c1ccccc1` (stereo unspecified): the Potency entry is “inactive”.

For the compound `CCOC(=O)c1ccccc1NC(=O)COC(=O)C(Cc1c[nH]c2ccccc12)NC(C)=O` (stereo unspecified), the Potency result is “inactive”.

Turning to `O=C1C(=O)N(c2ccccc2)C(c2ccccc2)C1c1ccccc1` (stereo unspecified), the Potency entry is “inactive”. Under `CCOc1ccc(S(=O)(=O)NCC2CCCO2)cc1` (stereo unspecified) stands “inactive”. With `COc1ccc(CC(=O)NC(C)c2ccc(Cl)c(Cl)c2)cc1S(=O)(=O)N1CCOCC1` (stereo unspecified) the entry was “inactive”. Under `CCOc1cc(C(=O)N(Cc2ccccc2)c2ccc(C)cc2)ccc1OCC(=O)N1CCOCC1` stands “inactive”. For `CC(=O)Nc1cc(C(=O)O)ccc1S(=O)(=O)c1ccc(Cl)cc1`, the Potency entry is “inactive”. On to `O=C(Nc1cc(C(F)(F)F)ccc1Cl)C(=O)N1CCCCC1`, for which the Potency entry is “inactive”. As to `COc1ccc(CNC(=O)COC(=O)C2=Cc3ccccc3OC2)cc1`, the Potency was 18.4 µM (active). Take `CCOC(=O)c1c(CN(C)C)n(-c2ccccc2)c2cc(Br)c(O)cc12`: the Potency entry was “inactive”.
